Experimental data taken from PubChem BioAssay (EPA / NIEHS).
Results filed as inconclusive are left out. Activity calls are given as the source filed them. The calls were made as follows, unless noted: active = hit-call score of the fitted dose curve at least 0.9, where 1 is the maximum; inconclusive = response in the unintended direction; inactive = score below 0.9.

Assays:
[1] = ATG_TAL_CIS: Attagene CIS-FACTORIAL HepG2 Assay for human TAL Basal Promoter (AID 2282966; active = hit-call score of the fitted dose curve at least 0.9, where 1 is the maximum; inactive = score below 0.9;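 also: background control endpoint measuring basal TAL promoter reporter mRNA not a specific factor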); conditions: HepG2 Attagene cis-factorial TAL promoter reporter; actives raise or lower the signal
In short: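 In this cell-based multiplex, HepG2 liver cells bearing cis-promoter reporter constructs are dosed for 24 hours. Total RNA is reverse-transcribed and amplified, labelled fragments are sized by capillary electrophoresis, and signal changes are fitted bidirectionally versus DMSO.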

[2] = ATG_TGFb_CIS: Attagene CIS-FACTORIAL HepG2 Assay for human Transforming Growth Factor (TGF) (AID 2282967; active = hit-call score of the fitted dose curve at least 0.9, where 1 is the maximum; inactive = score below 0.9); conditions: HepG2 Attagene CIS TGFb reporter, mRNA transcription; actives raise or lower the signal
In short: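 Bidirectional fitting relative to DMSO gave the endpoint. Underlying data: reporter mRNA from HepG2 cells carrying transiently transfected cis-regulated reporter constructs, harvested 24 h after dosing and analyzed by RT-PCR and capillary electrophoresis.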

[3] = ATG_VDRE_CIS: Attagene CIS-FACTORIAL HepG2 Assay for human Vitamin D Receptor Element (VDRE) (AID 2282968; active = hit-call score of the fitted dose curve at least 0.9, where 1 is the maximum; inactive = score below 0.9); conditions: HepG2 VDRE cis-reporter transcription, actives raise or lower the signal
In short: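 In transiently transfected HepG2 liver cells, gain or loss of reporter mRNA after 24 h exposure is scored relative to DMSO, using fluorescence detection by capillary electrophoresis of RT-PCR products.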

[4] = biological target: Nuclear receptor subfamily 1 group I member 3 (Homo sapiens) (UniProt Q14994); experiment: ATG_CAR_TRANS: Attagene TRANS-FACTORIAL HepG2 Assay for human Constitutive Androstane Receptor (CAR) (AID 2282969); conditions: HepG2 Attagene TRANS-FACTORIAL CAR reporter;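 also: activators raise reporter mRNA above DMSO so AC50 marks induction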
In short: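 Readout is reporter mRNA induction, quantified by fluorescent primer extension and capillary electrophoresis after RT-PCR. Cells were HepG2 transiently carrying chimeric NR-Gal4 constructs with GAL4-UAS reporters, treated for 24 h; activity scored upward from DMSO.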

[5] = biological target: X-box-binding protein 1 (Homo sapiens) (UniProt P17861); experiment: ATG_Xbp1_CIS: Attagene CIS-FACTORIAL HepG2 Assay for human X-box Binding Protein 1 (XBP1) (AID 2282972; active = hit-call score of the fitted dose curve at least 0.9, where 1 is the maximum; inactive = score below 0.9); conditions: HepG2 XBP1 cis-element reporter, Attagene multiplex; actives raise or lower the signal
In short: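 Fluorescence-labelled cDNA fragments from reporter transcripts, separated by capillary electrophoresis, give the signal. Source: HepG2 cells transfected with promoter-driven reporter units, harvested 24 h post-dose. DMSO served as reference for bidirectional curve fitting.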

[6] = ATG_M_19_TRANS: Attagene TRANS-FACTORIAL HepG2 Assay for M19 Transcription Factor (Internal Marker) (AID 2282974); conditions: HepG2 Attagene TRANS-FACTORIAL M19 internal marker reporter
In short: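 HepG2 transiently transfected with GAL4-UAS multiplex reporter constructs, exposed 24 h; reporter RNA quantified by RT-PCR, 6-FAM labeling, HpaI digestion and capillary electrophoresis; internal background marker fitted upward versus DMSO.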

[7] = biological target: Glucocorticoid receptor (Homo sapiens) (UniProt P04150); experiment: ATG_GR_TRANS: Attagene TRANS-FACTORIAL HepG2 Assay for human Glucocorticoid Receptor (GR) (AID 2282978); conditions: HepG2 Attagene TRANS GR reporter, mRNA transcription;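 also: activators score as hits since higher reporter transcript over DMSO is fitted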
In short: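 HepG2 cells transiently transfected with GAL4-UAS reporter units and exogenous GR-Gal4 chimera, dosed 24 h. Reporter mRNA by RT-PCR, FAM labeling, HpaI digest and capillary electrophoresis; gain-of-signal fit versus DMSO.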

[8] = biological target: Oxysterols receptor LXR-alpha (Homo sapiens) (UniProt Q13133); experiment: ATG_LXRa_TRANS: Attagene TRANS-FACTORIAL HepG2 Assay for human Liver X Receptor alpha (LXRa) (AID 2282980); conditions: HepG2 Attagene TRANS reporter, LXRa transactivation
In short: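 Read-out: reporter transcript levels by RT-PCR plus capillary electrophoresis, fluorescence intensity. Transiently transfected HepG2, exogenous NR-GAL4 chimera, GAL4-UAS reporters; 24 h compound exposure. Activity = increase over DMSO negative control.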

[9] = biological target: Hepatocyte nuclear factor 4-alpha (Homo sapiens) (UniProt P41235); experiment: ATG_HNF4a_TRANS: Attagene TRANS-FACTORIAL HepG2 Assay for human Hepatocyte Nuclear Factor 4 alpha (HNF4a) (AID 2282982); conditions: HepG2 HNF4a transactivation reporter, mRNA readout
In short: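 Transfected HepG2 reporter cells are dosed for 24 h; reporter RNA is reverse-transcribed, amplified, fluorescently labelled and HpaI-digested before CE sizing. Positive-direction fit against DMSO.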

[10] = ATG_M_06_TRANS: Attagene TRANS-FACTORIAL HepG2 Assay for M06 Transcription Factor (Internal Marker) (AID 2282983); conditions: HepG2 Attagene TRANS M06 internal marker reporter
In short: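 After a 24 h chemical treatment of transfected HepG2, RNA underwent DNase I treatment, reverse transcription and reporter-specific PCR; labelled, HpaI-digested products were sized by capillary electrophoresis. Signal increase relative to DMSO defined activity.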

[11] = ATG_M_32_TRANS: Attagene TRANS-FACTORIAL HepG2 Assay for M32 Transcription Factor (Internal Marker) (AID 2282984); conditions: HepG2 Attagene TRANS M32 internal marker reporter;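 also: transcript level of a background control reporter unit measured by RT-PCR and capillary electrophoresis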
In short: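 Using transiently transfected HepG2 cells exposed to test chemicals for 24 h, reporter transcripts are converted to labelled cDNA fragments and quantified by capillary electrophoresis. DMSO defines the activity baseline.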

[12] = biological target: Transcriptional activator Myb (Homo sapiens) (UniProt P10242); experiment: ATG_Myb_CIS: Attagene CIS-FACTORIAL HepG2 Assay for human Myeloblastosis (Myb) Proto-Oncogene Transcription Factor (AID 2282986; active = hit-call score of the fitted dose curve at least 0.9, where 1 is the maximum; inactive = score below 0.9); conditions: HepG2 Attagene CIS-FACTORIAL Myb reporter transcription; actives raise or lower the signal
In short: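 Transiently transfected HepG2 cells carrying a multiplexed cis-promoter reporter set report endogenous Myb activity after 24 h compound exposure. Reporter mRNA is read by RT-PCR with capillary electrophoresis of fluorescent products, fitted bidirectionally against DMSO.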

[13] = biological target: Nuclear respiratory factor 1 (Homo sapiens) (UniProt Q16656); experiment: ATG_NRF1_CIS: Attagene CIS-FACTORIAL HepG2 Assay for human Nuclear Respiratory Factor 1 (NRF1) Orphan Gene (AID 2282987; active = hit-call score of the fitted dose curve at least 0.9, where 1 is the maximum; inactive = score below 0.9); conditions: HepG2 NRF1 cis-element reporter, Attagene multiplex; actives raise or lower the signal
In short: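 HepG2 cells transiently transfected with multiple cis-regulated reporter units, exposed 24 h. Reporter mRNAs measured by RT-PCR, fluorescent labelling, HpaI digestion and capillary electrophoresis; bidirectional fitting against DMSO.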

[14] = ATG_GAL4_TRANS: Attagene TRANS-FACTORIAL HepG2 Assay for GAL4 (Internal Marker) (AID 2282976); conditions: HepG2 Attagene TRANS GAL4 internal marker reporter
In short: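 RT-PCR/capillary electrophoresis readout of reporter mRNA. HepG2, transient MRTU transfection (GAL4-UAS reporters), 24 h compound exposure. Background-control endpoint, positive direction vs DMSO baseline.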

[15] = biological target: Nuclear receptor subfamily 4 group A member 2 (Homo sapiens) (UniProt P43354); experiment: ATG_NURR1_TRANS: Attagene TRANS-FACTORIAL HepG2 Assay for human Nuclear Receptor Related Protein 1 (NURR1) (AID 2282985); conditions: HepG2 Attagene TRANS reporter, mRNA readout
In short: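 Cells: HepG2, transiently transfected. Exposure: 24 h. Detection: fluorescence of labelled RT-PCR products separated by capillary electrophoresis; upward fit versus DMSO.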

[16] = biological target: Oxysterols receptor LXR-beta (Homo sapiens) (UniProt P55055); experiment: ATG_LXRb_TRANS: Attagene TRANS-FACTORIAL HepG2 Assay for human Liver X Receptor beta (LXRb) (AID 2282981); conditions: HepG2 Attagene TRANS GAL4-LXRb reporter, mRNA
In short: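 Cells: HepG2, transiently transfected with GAL4-UAS reporter units plus LXRb-Gal4 fusion. Treatment: 24 h. Detection: reporter mRNA by RT-PCR, 6-FAM labelling, HpaI digestion, capillary electrophoresis.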

[17] = biological target: Bile acid receptor (Homo sapiens) (UniProt Q96RI1); experiment: ATG_FXR_TRANS: Attagene TRANS-FACTORIAL HepG2 Assay for Farnesoid X Receptor (FXR) (AID 2282979); conditions: HepG2 Attagene TRANS FXR-GAL4 reporter transcription;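 also: hits raise reporter mRNA above DMSO so AC50 marks FXR activation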
In short: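 Read-out: fluorescent reporter transcripts quantified by capillary electrophoresis after RT-PCR of total RNA. Source cells were HepG2 transiently carrying chimeric NR-GAL4 plus GAL4-UAS reporter units, dosed 24 h. Activity fitted upward relative to DMSO baseline.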

Nuclear receptor subfamily 4 group A member 2 (Homo sapiens), sequence (P43354 whole entry, looked up): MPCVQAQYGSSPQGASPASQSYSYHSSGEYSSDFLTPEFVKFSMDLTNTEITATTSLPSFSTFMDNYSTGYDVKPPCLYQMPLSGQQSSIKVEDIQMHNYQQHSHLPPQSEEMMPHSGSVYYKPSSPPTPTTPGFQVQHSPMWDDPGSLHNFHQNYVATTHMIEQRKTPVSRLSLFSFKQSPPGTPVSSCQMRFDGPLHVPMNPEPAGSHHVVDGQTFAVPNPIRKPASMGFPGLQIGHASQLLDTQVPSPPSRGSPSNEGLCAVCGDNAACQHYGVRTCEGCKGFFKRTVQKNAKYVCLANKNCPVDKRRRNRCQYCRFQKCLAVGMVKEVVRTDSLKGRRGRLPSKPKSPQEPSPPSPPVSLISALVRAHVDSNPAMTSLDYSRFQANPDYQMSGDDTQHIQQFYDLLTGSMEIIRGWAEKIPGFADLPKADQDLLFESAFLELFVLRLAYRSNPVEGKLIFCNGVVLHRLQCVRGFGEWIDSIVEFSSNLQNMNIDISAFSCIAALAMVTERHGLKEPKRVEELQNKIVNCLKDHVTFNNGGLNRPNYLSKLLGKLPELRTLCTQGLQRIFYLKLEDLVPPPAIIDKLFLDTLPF
X-box-binding protein 1 (Homo sapiens), sequence (P17861 whole entry, looked up, the tested form may be a part): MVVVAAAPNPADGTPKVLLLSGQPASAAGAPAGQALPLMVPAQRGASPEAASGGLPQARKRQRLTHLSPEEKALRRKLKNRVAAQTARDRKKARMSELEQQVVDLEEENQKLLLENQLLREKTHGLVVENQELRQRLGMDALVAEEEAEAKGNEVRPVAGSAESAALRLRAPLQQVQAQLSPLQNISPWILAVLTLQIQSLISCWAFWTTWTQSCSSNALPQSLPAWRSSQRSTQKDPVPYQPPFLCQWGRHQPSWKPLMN
Oxysterols receptor LXR-alpha (Homo sapiens), sequence (Q13133 whole entry, looked up, the tested form may be a part): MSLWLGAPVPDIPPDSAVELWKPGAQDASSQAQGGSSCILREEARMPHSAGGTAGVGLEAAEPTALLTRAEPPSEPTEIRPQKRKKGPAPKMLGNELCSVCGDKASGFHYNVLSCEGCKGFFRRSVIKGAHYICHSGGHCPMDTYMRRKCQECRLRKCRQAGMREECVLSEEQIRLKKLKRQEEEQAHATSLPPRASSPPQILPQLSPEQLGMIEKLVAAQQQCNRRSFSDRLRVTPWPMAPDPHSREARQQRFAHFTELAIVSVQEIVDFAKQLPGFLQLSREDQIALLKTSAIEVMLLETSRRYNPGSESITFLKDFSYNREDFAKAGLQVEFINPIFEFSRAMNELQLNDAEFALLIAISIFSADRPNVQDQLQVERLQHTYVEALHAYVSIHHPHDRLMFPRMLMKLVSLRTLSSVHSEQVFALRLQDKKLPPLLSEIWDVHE
Nuclear receptor subfamily 1 group I member 3 (Homo sapiens), sequence (Q14994 whole entry, looked up, the tested form may be a part): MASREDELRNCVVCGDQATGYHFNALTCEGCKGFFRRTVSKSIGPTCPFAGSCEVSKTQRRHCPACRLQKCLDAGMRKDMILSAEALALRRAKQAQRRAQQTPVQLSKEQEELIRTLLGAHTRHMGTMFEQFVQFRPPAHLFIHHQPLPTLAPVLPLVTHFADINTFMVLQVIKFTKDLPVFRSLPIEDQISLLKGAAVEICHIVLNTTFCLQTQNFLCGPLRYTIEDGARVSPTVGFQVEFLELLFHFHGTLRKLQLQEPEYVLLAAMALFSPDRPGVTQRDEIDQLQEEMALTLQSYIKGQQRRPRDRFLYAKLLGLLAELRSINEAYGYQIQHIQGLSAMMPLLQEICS
Transcriptional activator Myb (Homo sapiens), sequence (P10242 whole entry, looked up): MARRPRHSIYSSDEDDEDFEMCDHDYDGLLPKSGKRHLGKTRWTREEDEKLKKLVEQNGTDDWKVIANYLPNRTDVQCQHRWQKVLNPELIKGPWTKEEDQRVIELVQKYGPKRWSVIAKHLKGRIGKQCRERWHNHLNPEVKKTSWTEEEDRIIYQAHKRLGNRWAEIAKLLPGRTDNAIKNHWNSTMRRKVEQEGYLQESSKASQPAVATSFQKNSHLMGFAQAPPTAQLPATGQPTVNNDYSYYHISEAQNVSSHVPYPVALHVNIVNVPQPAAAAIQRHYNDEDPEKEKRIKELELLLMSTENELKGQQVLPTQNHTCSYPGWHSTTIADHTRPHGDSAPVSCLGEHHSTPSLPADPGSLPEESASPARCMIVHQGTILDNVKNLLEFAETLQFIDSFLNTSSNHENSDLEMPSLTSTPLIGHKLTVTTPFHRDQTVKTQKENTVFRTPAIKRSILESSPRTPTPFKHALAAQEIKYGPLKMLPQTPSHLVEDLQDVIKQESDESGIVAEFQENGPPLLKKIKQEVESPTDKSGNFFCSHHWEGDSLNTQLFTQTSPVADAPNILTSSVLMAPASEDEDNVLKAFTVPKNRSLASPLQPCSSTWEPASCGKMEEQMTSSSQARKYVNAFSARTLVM
Glucocorticoid receptor (Homo sapiens), sequence (P04150 whole entry, looked up, the tested form may be a part): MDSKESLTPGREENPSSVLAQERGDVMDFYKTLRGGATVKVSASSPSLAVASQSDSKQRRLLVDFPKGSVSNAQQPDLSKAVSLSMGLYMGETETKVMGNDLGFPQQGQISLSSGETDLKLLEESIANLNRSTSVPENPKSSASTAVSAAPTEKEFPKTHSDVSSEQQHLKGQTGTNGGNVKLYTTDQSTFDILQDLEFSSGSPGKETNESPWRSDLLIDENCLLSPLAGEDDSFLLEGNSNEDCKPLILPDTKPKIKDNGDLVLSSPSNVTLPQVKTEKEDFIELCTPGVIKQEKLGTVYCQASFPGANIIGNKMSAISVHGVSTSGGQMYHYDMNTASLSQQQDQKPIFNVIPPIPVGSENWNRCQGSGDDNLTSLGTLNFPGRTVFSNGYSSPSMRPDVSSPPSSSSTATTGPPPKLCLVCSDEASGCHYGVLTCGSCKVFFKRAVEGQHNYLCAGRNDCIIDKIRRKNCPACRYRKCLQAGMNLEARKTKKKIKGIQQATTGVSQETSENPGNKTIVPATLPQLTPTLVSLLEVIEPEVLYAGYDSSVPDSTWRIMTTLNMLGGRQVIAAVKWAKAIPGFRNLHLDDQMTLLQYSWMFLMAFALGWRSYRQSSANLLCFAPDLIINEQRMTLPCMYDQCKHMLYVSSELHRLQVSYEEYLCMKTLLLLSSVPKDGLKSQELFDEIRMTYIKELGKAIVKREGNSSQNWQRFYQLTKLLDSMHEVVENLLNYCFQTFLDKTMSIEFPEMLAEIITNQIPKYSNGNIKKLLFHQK
Nuclear respiratory factor 1 (Homo sapiens), sequence (Q16656 whole entry, looked up): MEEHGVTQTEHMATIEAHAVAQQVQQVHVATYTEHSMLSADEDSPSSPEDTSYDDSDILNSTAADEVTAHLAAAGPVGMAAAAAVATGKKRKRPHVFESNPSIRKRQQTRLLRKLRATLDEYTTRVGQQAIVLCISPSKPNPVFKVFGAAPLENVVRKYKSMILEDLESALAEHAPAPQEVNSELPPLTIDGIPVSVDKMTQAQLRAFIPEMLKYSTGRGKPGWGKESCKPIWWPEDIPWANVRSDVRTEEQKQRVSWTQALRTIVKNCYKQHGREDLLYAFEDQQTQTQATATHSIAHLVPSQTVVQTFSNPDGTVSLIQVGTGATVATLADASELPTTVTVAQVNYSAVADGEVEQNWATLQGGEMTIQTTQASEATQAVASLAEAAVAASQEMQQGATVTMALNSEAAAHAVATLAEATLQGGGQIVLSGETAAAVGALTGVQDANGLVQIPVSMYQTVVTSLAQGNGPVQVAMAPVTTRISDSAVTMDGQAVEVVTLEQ
Oxysterols receptor LXR-beta (Homo sapiens), sequence (P55055 whole entry, looked up, the tested form may be a part): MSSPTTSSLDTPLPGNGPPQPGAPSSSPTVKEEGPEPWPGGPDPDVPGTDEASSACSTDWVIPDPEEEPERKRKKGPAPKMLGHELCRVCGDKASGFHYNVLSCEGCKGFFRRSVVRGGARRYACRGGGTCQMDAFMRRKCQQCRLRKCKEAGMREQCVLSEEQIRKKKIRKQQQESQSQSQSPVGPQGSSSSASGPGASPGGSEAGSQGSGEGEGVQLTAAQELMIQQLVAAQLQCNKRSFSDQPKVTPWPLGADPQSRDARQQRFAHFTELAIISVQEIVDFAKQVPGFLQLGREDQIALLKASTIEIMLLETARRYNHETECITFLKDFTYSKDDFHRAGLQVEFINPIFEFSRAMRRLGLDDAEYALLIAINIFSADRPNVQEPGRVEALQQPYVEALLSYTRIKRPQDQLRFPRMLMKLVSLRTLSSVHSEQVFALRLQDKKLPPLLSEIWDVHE
Hepatocyte nuclear factor 4-alpha (Homo sapiens), sequence (P41235 whole entry, looked up): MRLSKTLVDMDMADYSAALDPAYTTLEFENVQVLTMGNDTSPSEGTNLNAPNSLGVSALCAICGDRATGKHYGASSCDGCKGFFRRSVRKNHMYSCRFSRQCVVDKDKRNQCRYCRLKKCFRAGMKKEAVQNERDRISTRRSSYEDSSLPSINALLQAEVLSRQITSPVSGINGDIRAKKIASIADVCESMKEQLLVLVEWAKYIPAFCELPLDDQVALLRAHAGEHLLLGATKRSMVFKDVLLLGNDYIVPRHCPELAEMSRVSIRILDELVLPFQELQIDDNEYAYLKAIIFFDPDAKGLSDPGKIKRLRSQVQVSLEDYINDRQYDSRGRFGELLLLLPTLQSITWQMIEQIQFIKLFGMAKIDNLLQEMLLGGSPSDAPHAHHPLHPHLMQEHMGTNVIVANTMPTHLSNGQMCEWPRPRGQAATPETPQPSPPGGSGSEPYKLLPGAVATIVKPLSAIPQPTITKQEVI
Bile acid receptor (Homo sapiens), sequence (Q96RI1 whole entry, looked up, the tested form may be a part): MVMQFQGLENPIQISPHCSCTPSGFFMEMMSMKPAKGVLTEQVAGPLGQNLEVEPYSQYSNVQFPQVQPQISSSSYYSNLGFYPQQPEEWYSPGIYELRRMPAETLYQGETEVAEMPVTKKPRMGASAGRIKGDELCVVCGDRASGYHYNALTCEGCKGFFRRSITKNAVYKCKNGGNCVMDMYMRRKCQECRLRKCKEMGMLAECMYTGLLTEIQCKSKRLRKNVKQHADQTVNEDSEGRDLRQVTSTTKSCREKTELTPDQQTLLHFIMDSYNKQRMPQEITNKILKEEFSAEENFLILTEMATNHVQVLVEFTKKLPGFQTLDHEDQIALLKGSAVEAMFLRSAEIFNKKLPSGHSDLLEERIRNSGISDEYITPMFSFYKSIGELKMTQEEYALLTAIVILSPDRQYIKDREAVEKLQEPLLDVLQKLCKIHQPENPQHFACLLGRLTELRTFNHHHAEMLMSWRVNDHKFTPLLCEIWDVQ

Compound: CC(C)CCCCCCCOC(=O)c1ccc(C(=O)OCCCCCCCC(C)C)c(C(=O)OCCCCCCCC(C)C)c1
- outcome [1]: inactive
- outcome [2]: inactive
- outcome [3]: inactive
- outcome [4]: inactive
- outcome [5]: inactive
- outcome [6]: inactive
- outcome [7]: inactive
- outcome [8]: inactive
- outcome [9]: inactive
- outcome [10]: inactive
- outcome [11]: inactive
- outcome [12]: inactive
- outcome [13]: inactive

Compound: COc1ccc(NC(=O)CC(C)=O)cc1
- outcome [1]: inactive
- outcome [2]: inactive
- outcome [3]: inactive
- outcome [4]: inactive
- outcome [5]: inactive
- outcome [6]: inactive
- outcome [14]: inactive
- outcome [8]: inactive
- outcome [9]: inactive
- outcome [10]: inactive
- outcome [11]: inactive
- outcome [15]: inactive
- outcome [12]: inactive
- outcome [13]: inactive

Compound: CCCCCCCCCCCCN(CCCCCCCCCCCC)CCCCCCCCCCCC
- outcome [1]: inactive
- outcome [2]: inactive
- outcome [3]: inactive
- outcome [4]: inactive
- outcome [5]: inactive
- outcome [6]: inactive
- outcome [8]: inactive
- outcome [16]: inactive
- outcome [10]: inactive
- outcome [11]: inactive
- outcome [12]: inactive
- outcome [13]: inactive

Compound: CC1=CC(=O)NS(=O)(=O)O1
- outcome [1]: inactive
- outcome [2]: inactive
- outcome [3]: inactive
- outcome [4]: inactive
- outcome [5]: inactive
- outcome [6]: inactive
- outcome [8]: inactive
- outcome [16]: inactive
- outcome [9]: inactive
- outcome [10]: inactive
- outcome [11]: inactive
- outcome [12]: inactive
- outcome [13]: inactive

Compound: CCC(=O)OCCC(C)CCC=C(C)C (stereo not given)
- outcome [1]: inactive
- outcome [2]: inactive
- outcome [3]: inactive
- outcome [4]: inactive
- outcome [5]: inactive
- outcome [6]: inactive
- outcome [14]: inactive
- outcome [16]: inactive
- outcome [9]: inactive
- outcome [11]: inactive
- outcome [15]: inactive
- outcome [12]: inactive
- outcome [13]: inactive

Compound: CC(=O)OCCOC(C)=O
- outcome [1]: inactive
- outcome [2]: inactive
- outcome [3]: inactive
- outcome [4]: inactive
- outcome [5]: inactive
- outcome [6]: inactive
- outcome [14]: inactive
- outcome [7]: inactive
- outcome [8]: inactive
- outcome [9]: inactive
- outcome [10]: inactive
- outcome [11]: inactive
- outcome [12]: inactive
- outcome [13]: inactive

Compound: CC(=O)Nc1ccccc1O
- outcome [1]: inactive
- outcome [2]: inactive
- outcome [3]: inactive
- outcome [4]: inactive
- outcome [5]: inactive
- outcome [14]: inactive
- outcome [10]: inactive
- outcome [15]: inactive
- outcome [12]: inactive
- outcome [13]: inactive

Compound: Cc1ccc(O)c(C(C)(C)C)c1
- AC50 [1]: 181 µM (active)
- outcome [2]: inactive
- AC50 [3]: 100 µM (active)
- outcome [4]: inactive
- AC50 [5]: 142 µM (active)
- outcome [6]: inactive
- outcome [8]: inactive
- outcome [16]: inactive
- outcome [11]: inactive
- AC50 [12]: 184 µM (active)
- outcome [13]: inactive

Compound: C=CCOC(=O)CCC1CCCCC1
- outcome [1]: inactive
- outcome [2]: inactive
- outcome [3]: inactive
- outcome [4]: inactive
- outcome [5]: inactive
- outcome [14]: inactive
- outcome [17]: inactive
- outcome [9]: inactive
- outcome [10]: inactive
- outcome [11]: inactive
- outcome [15]: inactive
- outcome [12]: inactive
- outcome [13]: inactive

Compound: CC(=O)OCc1ccc2c(c1)OCO2
- outcome [1]: inactive
- outcome [2]: inactive
- outcome [3]: inactive
- outcome [4]: inactive
- outcome [5]: inactive
- outcome [14]: inactive
- outcome [7]: inactive
- outcome [17]: inactive
- outcome [8]: inactive
- outcome [10]: inactive
- outcome [11]: inactive
- outcome [15]: inactive
- outcome [12]: inactive

Compound: CCCCCCCCCCCCCCCCCC(=O)OCC(CC)CCCC (stereo not given)
- outcome [1]: inactive
- outcome [2]: inactive
- outcome [3]: inactive
- outcome [4]: inactive
- outcome [5]: inactive
- outcome [6]: inactive
- outcome [14]: inactive
- outcome [8]: inactive
- outcome [16]: inactive
- outcome [9]: inactive
- outcome [10]: inactive
- outcome [11]: inactive
- outcome [12]: inactive
- outcome [13]: inactive
